Results on 20 compounds are retold here after PubChem BioAssay AID651699 (Sanford-Burnham Center for Chemical Genomics, 2012).

Out of some 360,000 compounds screened, about 2,100 (0.58%) were called active. This excerpt belongs to a sample that is enriched for actives. A number with no mark means an inactive call. No stated cut-off is given here; in the data, active means inhibition above about 36%; inactive means the rest.

This test deals with NEDD8-conjugating enzyme Ubc12 (Homo sapiens) + NEDD8-activating enzyme E1 regulatory subunit (Homo sapiens) (UniProt P61081+Q13564). Nature of the test: NEDD8 transfer onto cullin, blockade – biochemical, TR-FRET, uHTS, NAE and Ubc12, primary screen (AID 651699). Conditions: TR-FRET cullin neddylation, at 25 µM, active compounds read high. (In TR-FRET formats the signal depends on donor and acceptor labels being close together.)
NEDD8-conjugating enzyme Ubc12 (Homo sapiens) + NEDD8-activating enzyme E1 regulatory subunit (Homo sapiens), sequence (P61081 whole entry, looked up): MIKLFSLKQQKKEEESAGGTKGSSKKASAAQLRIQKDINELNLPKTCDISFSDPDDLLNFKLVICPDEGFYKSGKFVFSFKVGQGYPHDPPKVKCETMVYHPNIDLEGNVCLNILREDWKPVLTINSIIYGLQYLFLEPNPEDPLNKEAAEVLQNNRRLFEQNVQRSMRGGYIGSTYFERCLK
NEDD8-conjugating enzyme Ubc12 (Homo sapiens) + NEDD8-activating enzyme E1 regulatory subunit (Homo sapiens), sequence (Q13564 whole entry, looked up): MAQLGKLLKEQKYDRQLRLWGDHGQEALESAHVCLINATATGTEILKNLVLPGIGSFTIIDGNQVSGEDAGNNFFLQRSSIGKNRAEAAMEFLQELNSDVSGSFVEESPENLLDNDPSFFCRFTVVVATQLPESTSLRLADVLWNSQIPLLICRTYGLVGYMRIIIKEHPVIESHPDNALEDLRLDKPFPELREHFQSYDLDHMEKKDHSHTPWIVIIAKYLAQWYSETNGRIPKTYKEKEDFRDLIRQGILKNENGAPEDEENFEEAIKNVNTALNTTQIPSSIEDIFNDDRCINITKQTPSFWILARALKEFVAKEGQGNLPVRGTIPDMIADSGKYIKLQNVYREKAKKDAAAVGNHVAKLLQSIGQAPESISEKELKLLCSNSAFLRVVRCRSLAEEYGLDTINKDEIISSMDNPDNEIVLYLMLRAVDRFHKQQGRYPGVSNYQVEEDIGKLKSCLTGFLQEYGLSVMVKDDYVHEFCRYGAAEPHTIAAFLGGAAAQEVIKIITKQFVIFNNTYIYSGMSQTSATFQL
`CCN1c2nc3c(C)cccn3c(=O)c2CC2(C(=O)N(C)C(=O)N(C)C2=O)C1C` (stereo not given): the inhibition – broadly, the drop in the measured response relative to a control, in per cent – is 41.1% (active). Next, `O=C(c1cc(S(=O)(=O)N2CCOCC2)ccc1F)N1CCC2(CC1)OCCO2`: 4.52%; `CN1C2C=C(N(C(=O)c3ccc(Cl)cc3)c3ccccc3)CC1CC2` (stereo not given): 0.6%; `CC1(C)Cc2c(C#N)c(N3CCNCC3)nc(-c3ccco3)c2CS1`: 25.7%. On to `COc1ccc(C(=O)C2CCCN(Cc3ccc(C)s3)C2)cc1OC` (stereo not given), for which the inhibition was 0.31%. Regarding `CC(=CCOc1ccc2ccc(=O)oc2c1)C1=CC(=O)C(C)(C)O1`, the inhibition is 48.3% (active).

As for `c1ccc2sc(N3CCNCC3)nc2c1`, the inhibition is 1.66%. Next, `COP(=O)(NS(=O)(=O)c1ccccc1)OC`: -0.79%; `CC(c1ccccc1)(c1ccccc1)c1ccncc1`: -5.54%. On to `COc1cccc(OC)c1C(=O)NC(=S)N1C[C@H]2C[C@H](C1)c1cccc(=O)n1C2`, for which the inhibition was -2.07%. Take `O=C(CCC(=O)N1C[C@H]2C[C@@H](C1)c1cccc(=O)n1C2)NCc1ccccc1C(F)(F)F`: the inhibition was -4.64%. Next, `COc1ccc2c(c1)[C@]13CCCCC1C(C2)N(C)CC3` (stereo not given in full): -8.52%.

With `COC(=O)CN1C(=O)C2(C(C(=O)OC)=C(N)Oc3ccccc32)C2=C1CC(C)(C)CC2=O` (stereo not given), the inhibition is 0.61%. For `CCCCC(=O)N/N=C/c1c(O)n(CCC2=CCCCC2)c(=O)[nH]c1=O`, the inhibition is 52.9% (active).

As for `CCCCC(=O)N/N=C/c1c(O)n(CC)c(=S)n(CC)c1=O`, the inhibition was -37%.

As for `COC(=O)C1=C(c2ccccc2)C[C@@H]2CC[C@H]1N2C(=O)N1CCCCC1`, the inhibition was -6.19%. For `CCN1C(=O)NC(=O)C2(CCCC2)C1=O`, the inhibition was 1.81%. Then `CCC(C)n1c(O)c(/C=N/Nc2nc3c(c(=O)n(C)c(=O)n3C)n2C)c(=O)[nH]c1=S` (stereo not given), with 40.5% (active); and `CCCCCn1c(=O)c(C(=O)NCc2ccccn2)c(O)c2ccccc21`, with 4.17%. In the case of `O=c1[nH]c(=O)n(CCc2ccc(F)cc2)c(O)c1/C=N/N1CCCCC1`, the inhibition is -6.7%.
